High-throughput results as filed in PubChem.
VACV mCherry inh = vaccinia inhibition (mCherry reporter). Vaccinia virus mCherry reporter infection, fluorescence. Potency, µM (titrated, usually from 36.5 µM), for inactives: at the top dose activity change, negative = inhibition, most hits filed as inhibitors. hit rate 0.63% among 310,000; calls by dose curve; tested in A549 cells; also: potency is read from the fitted curve at half-maximal effect; nearly all actives have a fitted effect of over 35% in size
HCV inhibitor = inhibitors of hepatitis C virus infection. Huh7.5.1 HCVcc-Cre infection, luciferase reporter, 44 h. hit rate 3.4% among 340,000. Potency, µM (titrated, usually from 41.8 µM), for inactives: at the highest dose activity change, negative = inhibition, hits mostly inhibitors; active = well fitted inhibition curve with a large enough effect; inconclusive = small, poorly fitted or top-dose-only effect, or another doubt; inactive = no such curve, though single readings can be large or run the other way; also: potency is read from the fitted curve at half-maximal effect
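Infectious HCV cell culture screen: compound-treated cells (1,000/well, pre-plated 4 h) are infected with HCVcc-Cre at roughly 0.5 moi and grown 44 h. Infection is quantified by luciferase signal after 15 min substrate incubation at room temperature.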
HCMV inh = human cytomegalovirus inhibition; HFF cells, HCMV-luciferase reporter, 72 h; stronger effect = lower value; activity change, negative = inhibition, % at 57.5 µM; hit rate 4.5% among 410,000; AID 1259415; in the data active = activity change below about -60%; inconclusive = no clear call, values can overlap the other calls; inactive = above about -39%
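Compounds were evaluated in HFFs infected with an HCMV luciferase reporter virus (MOI 1 PFU/cell). Luciferase in lysates collected 72 h post infection served as the replication measure.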
MARV entry inh = blocks Marburg virus binding to or entry into cells | Marburg virus pseudotyped entry inhibition, cell reporter | AID 540276 | hit rate 1.8% among 300,000 | Potency, µM (doses to about 37.8 µM), without a hit: top-dose activity change, negative = inhibition, most hits filed as inhibitors; calls by dose curve; tested in HEK293 cells; also: potency is read from the fitted curve at half-maximal effect
LASV entry inh = Lassa virus entry inhibition; hit rate 1.2% among 300,000; Lassa virus pseudotype entry inhibition, cell reporter; Potency, µM (doses to about 37.9 µM), for inactives: top-dose activity change, negative = inhibition, usual class: inhibitors; calls by dose curve; tested in HEK293 cells; also: potency is read from the fitted curve at half-maximal effect; nearly all actives have a fitted effect of over 50% in size
Vaccinia Venus = inhibitors of vaccinia virus (Venus reporter); Vaccinia virus Venus reporter expression, fluorescence; hit rate 0.46% among 330,000; Potency, µM (series often up to 36.5 µM), for the others: top-dose activity change, negative = inhibition, actives largely listed as inhibitors; calls by dose curve; tested in A549 cells; also: potency is read from the fitted curve at half-maximal effect; nearly all actives have a fitted effect of over 30% in size
Numbers without * were called inactive; i = inactive; u = inconclusive; x = no result given; + = active, no number; [ ] = dose if it differs, or a comment. A selection: hits, their analogues and other compounds. The true share with any hit is near 7.8%. % is scaled to controls: 0 for no effect and ±100 for the full control effect.

SMILES | VACV mCherry inh | HCV inhibitor | HCMV inh | MARV entry inh | LASV entry inh | Vaccinia Venus
COC(=O)/C(Cc1cc(Br)c(OC)c(Br)c1O)=N/O | x | x | x | -16%[14.2 µM] | x | x
Cc1cccc(NC(=O)c2cccc(S(=O)(=O)N(C)c3ccccc3)c2)n1 | 37% | u | 39 | u | u | -15%
C[N+](C)(CCCCCI)c1ccc(/C=C/c2nc3ccccc3s2)cc1 | 474% | x | x | x | x | i
COc1ccccc1CC(=O)NO | -2% | x | x | x | x | -7%
Cc1ccc(S(=O)(=O)Nc2c(C)cc([N+](=O)[O-])cc2C)cc1 | -22% | 2% | 15 | -3% | 0% | -17%
CN(C)c1ccc(C=C2SC(=S)N(Cc3ccco3)C2=O)cc1 | -10% | x | -30 | x | x | 356%
CC[n+]1c(/C=C/N(C)c2ccccc2)oc2ccccc21 | -28% | u | -97* | u | u | -19%
CCCn1c(N)c(C(=O)CN(C)CC(=O)Nc2ccccc2CC)c(=O)[nH]c1=O | x | 1% | -103* | x | x | x
COCCN(Cc1cccs1)S(=O)(=O)c1ccc(-c2ccc(=O)[nH]n2)s1 | -12%[7.34 µM] | 8% | -19 | x | x | -11%[7.34 µM]
C/C(CCC1CC(C)(C)OC1=O)=N\NC(N)=S (stereo not given) | u | 12% | -93* | u | 22% | u
O=C(NC(c1ccc(Cl)cc1)c1c(O)ccc2ccccc12)c1ccccc1 (stereo not given) | 10µM* | u | -101* | u | u | u
COC(=O)c1cn[nH]c1NC(=S)Nc1ccc(C)cc1Cl | x | u | 13 | u | 7.3µM* | x
CCOC(=O)c1c(NC(=O)COc2cccc(C(F)(F)F)c2)sc2c1CCCCC2 | -1% | x | 13 | x | 13%[46.1 µM] | 4%
CCCCNC(=O)c1nc2cc(C)c(C)cc2nc1-c1ccc2c(c1)OCO2 | x | x | 31 | x | x | x
Nc1ccc(N=Nc2ccccc2)c(N)n1 | -13% | 2%[8.37 µM] | -102* | -7% | u | -15%
Cc1oc(-c2ccccc2Cl)nc1CSc1nncn2c1cc1occc12 | -15% | x | -1 | x | 22%[46.1 µM] | -7%
Cc1ccccc1OCC(=O)Nc1ccc(-c2nc3cc(Cl)cc(Cl)c3o2)cc1 | -4% | x | 8 | x | -3%[46.1 µM] | 1%
CCC(C)N(CCNC(=O)c1ccc2c(c1)NC(=O)c1ccccc1S2)C1CCCCC1 (stereo not given) | -14% | 22µM* | 0 | u | 3.2µM* | -17%
CCCCNc1c(-c2cccc(-c3ccc(OC)cc3)c2)nc2cc(C)ccn12 | u | 11µM* | -102* | x | x | u
COc1ccc(N=CC2=C(O)c3ccccc3C2=O)c(OC)c1 | x | 17% | -31 | u | 2.5µM* | u
N#Cc1nc(COc2ccc(-c3ccccc3)cc2)oc1N1CCC(C(N)=O)CC1 | i | x | x | x | x | -14%
CCN(CC)S(=O)(=O)c1cccc(C(=O)Nc2ccccc2C(=O)Nc2ccc(Cl)cc2)c1 | -13% | x | 7 | x | u | -15%
CC1(C)C(=O)CC[C@@]2(C)[C@H]1CC[C@@]1(C)CC3=C(CC[C@@H]12)[C@@]1(C)CCC(=O)C(C)(C)[C@@H]1CC3 | x | 15% | x | x | x | x
CC1CCN(c2nc3ccc(C(=O)N4CCN(Cc5ccccc5)CC4)cc3s2)CC1 | u | 11µM* | u | -2% | x | u
O=S(=O)(c1ccccc1)N1CCN(c2cc(-c3ccccc3)nc3ncnn23)CC1 | x | u | -91* | u | 15µM* | x
SMILES | VACV mCherry inh | HCV inhibitor | HCMV inh | MARV entry inh | LASV entry inh | Vaccinia Venus
CCOC(=O)c1c(C)n(Cc2ccccc2)c2ccc(OCC(O)CN3C(=O)CNC3=O)cc12 (stereo not given) | -19% | 8.9µM* | -14 | 3% | -20% | -15%
Cn1c(-c2cccc(C(F)(F)F)c2)cc2cnc(Nc3ccc(Oc4ccccc4)cc3)cc21 | x | x | -15 | x | x | x
CCOC(=O)c1ccc(NC(=O)C(CC)Sc2nnc3c4ccccc4n(C)c3n2)cc1 (stereo not given) | -13% | x | 71 | u | 4%[46.1 µM] | -13%
CCc1ccccc1NC(=O)Nc1cc(C(=O)NCc2ccc(C(C)C)cc2)ccc1N1CCCC1 | u | x | -27 | x | u | u
COc1cc(C=c2c3ccccc3n3c2cc(-c2ccccc2)[n+]3C)cc(OC)c1OC | i | u | -101* | u | 14µM* | 263%
CC(C)(C)c1ccc(NS(=O)(=O)c2ccc(N)cc2)cc1 | -2% | 4% | 47 | u | u | -18%
CCn1c2c(c(=O)n3ncc(C(=O)Nc4ccc(C(=O)OC)cc4)c13)CN(Cc1ccc(OC)cc1)CC2 | -10% | x | 20 | x | 26%[46.1 µM] | -12%
O=C(Nc1ccc(Cl)cc1)N1CCC(CN2CCCCCC2)CC1 | -5% | x | 14 | x | 8%[46.1 µM] | -1%
COc1ccccc1N(Cc1ccccc1)S(=O)(=O)c1cccc(C(=O)Nc2cccc(C)n2)c1 | x | 10µM* | -28 | x | x | x
CCCCS(=O)(=O)N1CCN(C(=N)N[N+](=O)[O-])CC1 | i | 21% | -62* | 10%[46.1 µM] | 22% | -9%
CN=c1scc(C)n1/N=C/c1ccc2c(c1)OCO2 | x | u | 18 | u | 3.5µM* | -21%
CCOC(=O)c1cc(-c2ccncc2)nc2c1c(C)nn2C | x | u | -3 | u | -17% | x
COc1ccc(NC(=O)CSc2nc(C3CC3)nc3ccccc23)cc1 | u | 11µM* | u | u | u | u
Cc1ccccc1N=CC1=C(O)c2ccccc2C1=O | -10% | -3% | 23 | 8.9µM* | 10µM* | 3%
COCCCNC(=O)c1c(NC(=O)c2nc(S(C)(=O)=O)ncc2Cl)sc2c1CCCC2 | u | x | 10 | 14%[46.1 µM] | 20%[46.1 µM] | u
COC(=O)c1c(C)[nH]c(O)c1C=Nc1ccc(Oc2ccccc2)cc1 | -28% | -8% | -65* | 17%[46.1 µM] | u | -3%
CCNC(=O)c1c(NC(=O)c2nc(SCC)ncc2Cl)sc2c1CCCC2 | u | x | x | x | x | -25%
Cc1ccccc1Cn1c(C)nc2ccccc21 | -1% | 5.6µM* | -87* | u | u | -8%
Cc1c2cnn(CC(=O)N3CCOCC3)c(=O)c2c(C)n1Cc1ccc(F)cc1 | x | x | -5 | x | x | x
CC(=O)Nc1ccc(S(=O)(=O)N2Cc3cnnn3-c3ccccc3C2C#N)cc1 (stereo not given) | -9% | 0.32µM* | 8 | x | x | 2%
CC1(c2ccccc2)O[C@@H]2C[C@H]3[C@@H]4CCC5=CC(=O)C=C[C@]5(C)[C@@]4(F)[C@@H](O)C[C@]3(C)[C@]2(C(=O)CO)O1 (stereo not given in full) | u | -8% | -2 | 10µM* | u | u
CC(NC(=O)C1CC1)c1nnc2n1CCN(Cc1cccc(F)c1F)CC2 (stereo not given) | -16% | x | x | x | x | -13%
Cc1ccc(S(=O)(=O)/N=C2\C=C(Nc3cccc(C(=O)O)c3)C(=O)c3ccccc32)cc1 | u | -7% | 3 | u | u | 5%
